Measured values from the supplement of paper PMC4466140.

Legend:
Assay in all cases: SPOT peptide array binding signal intensity (averaged, normalized) (arbitrary units (background-subtracted, floor 0; scale differs between SH3 domains)); higher = stronger binding of the SH3 domain to the peptide
CaNbp2 = target: CaNbp2
Outline: (§1)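 SH3 domains from four yeast species were expressed as GST fusions in E. coli BL21(DE3) and purified on glutathione Sepharose. Each was incubated at 10 μg/ml overnight at 4°C in TBS-based blocking buffer on cellulose membranes bearing synthetic 15-mer peptides, in which serines replaced cysteines. Bound protein was detected with anti-GST antibody, an HRP anti-mouse secondary and luminol, then imaged and quantified with Genespotter. The binding signal is the normalized, background-subtracted spot intensity averaged over replicates, in arbitrary units that are not the same from one domain to another.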

CaRvs167 = target: CaRvs167
Outline: as §1

CaRvs167-3 = target: CaRvs167-3
Outline: as §1

CaSho1 = target: CaSho1
Outline: as §1

CaSla1-D1-D2 = target: CaSla1-D1-D2
Outline: as §1

CaSla1-D3 = target: CaSla1-D3
Outline: as §1

ScAbp1 = target: ScAbp1
Outline: as §1

ScBbc1 = target: ScBbc1
Outline: as §1

ScBem1-D1 = target: ScBem1-D1
Outline: as §1

ScBzz1-D1 = target: ScBzz1-D1
Outline: as §1

ScBzz1-D2 = target: ScBzz1-D2
Outline: as §1

ScCyk3 = target: ScCyk3
Outline: as §1

ScFus1 = target: ScFus1
Outline: as §1

ScHof1 = target: ScHof1
Outline: as §1

ScHse1 = target: ScHse1
Outline: as §1

ScLsb1 = target: ScLsb1
Outline: as §1

ScLsb2 = target: ScLsb2
Outline: as §1

ScLsb3 = target: ScLsb3
Outline: as §1

ScLsb4 = target: ScLsb4
Outline: as §1

ScMyo3 = target: ScMyo3
Outline: as §1

ScMyo5 = target: ScMyo5
Outline: as §1

ScNbp2 = target: ScNbp2
Outline: as §1

ScPex13 = target: ScPex13
Outline: as §1

ScRvs167 = target: ScRvs167
Outline: as §1

ScSho1 = target: ScSho1
Outline: as §1

ScSla1-D1-D2 = target: ScSla1-D1-D2
Outline: as §1

ScSla1-D3 = target: ScSla1-D3
Outline: as §1

SpAbp1-D1 = target: SpAbp1-D1
Outline: as §1

SpBbc1 = target: SpBbc1
Outline: as §1

SpBzz1-D1 = target: SpBzz1-D1
Outline: as §1

SpBzz1-D2 = target: SpBzz1-D2
Outline: as §1

SpCyk3 = target: SpCyk3
Outline: as §1

SpHof1 = target: SpHof1
Outline: as §1

SpHof1-2 = target: SpHof1-2
Outline: as §1

SpHof1-3 = target: SpHof1-3
Outline: as §1

SpHse1 = target: SpHse1
Outline: as §1

SpLsb1 = target: SpLsb1
Outline: as §1

SpLsb4 = target: SpLsb4
Outline: as §1

SpMyo1 = target: SpMyo1
Outline: as §1

SpNbp2 = target: SpNbp2
Outline: as §1

SpPex13 = target: SpPex13
Outline: as §1

SpRvs167 = target: SpRvs167
Outline: as §1

SpSla1-D1-D2 = target: SpSla1-D1-D2
Outline: as §1

SpSla1-D3 = target: SpSla1-D3
Outline: as §1

## MARRRLPDRPPNGIG
CaNbp2
  SPOT peptide array binding signal intensity: 1660
CaRvs167
  SPOT peptide array binding signal intensity: 923
CaRvs167-3
  SPOT peptide array binding signal intensity: 25.5
CaSho1
  SPOT peptide array binding signal intensity: 794
CaSla1-D1-D2
  SPOT peptide array binding signal intensity: 1100
CaSla1-D3
  SPOT peptide array binding signal intensity: 138
ScAbp1
  SPOT peptide array binding signal intensity: 135
ScBbc1
  SPOT peptide array binding signal intensity: 126
ScBem1-D1
  SPOT peptide array binding signal intensity: 7
ScBzz1-D1
  SPOT peptide array binding signal intensity: 29
ScBzz1-D2
  SPOT peptide array binding signal intensity: 33
ScCyk3
  SPOT peptide array binding signal intensity: 22.5
ScFus1
  SPOT peptide array binding signal intensity: 61
ScHof1
  SPOT peptide array binding signal intensity: 53.2
ScHse1
  SPOT peptide array binding signal intensity: 241
ScLsb1
  SPOT peptide array binding signal intensity: 434
ScLsb2
  SPOT peptide array binding signal intensity: 176
ScLsb3
  SPOT peptide array binding signal intensity: 3700
ScLsb4
  SPOT peptide array binding signal intensity: 1540
ScMyo3
  SPOT peptide array binding signal intensity: 7
ScMyo5
  SPOT peptide array binding signal intensity: ≤ 0
ScNbp2
  SPOT peptide array binding signal intensity: 523
ScPex13
  SPOT peptide array binding signal intensity: 438
ScRvs167
  SPOT peptide array binding signal intensity: 2820
ScSho1
  SPOT peptide array binding signal intensity: 1560
ScSla1-D1-D2
  SPOT peptide array binding signal intensity: 1290
ScSla1-D3
  SPOT peptide array binding signal intensity: 100
SpAbp1-D1
  SPOT peptide array binding signal intensity: 1340
SpBbc1
  SPOT peptide array binding signal intensity: 43.8
SpBzz1-D1
  SPOT peptide array binding signal intensity: 450
SpBzz1-D2
  SPOT peptide array binding signal intensity: 9
SpCyk3
  SPOT peptide array binding signal intensity: 221
SpHof1
  SPOT peptide array binding signal intensity: 1210
SpHof1-2
  SPOT peptide array binding signal intensity: 1530
SpHof1-3
  SPOT peptide array binding signal intensity: 3040
SpHse1
  SPOT peptide array binding signal intensity: 104
SpLsb1
  SPOT peptide array binding signal intensity: 178
SpLsb4
  SPOT peptide array binding signal intensity: 5420
SpMyo1
  SPOT peptide array binding signal intensity: 52.8
SpNbp2
  SPOT peptide array binding signal intensity: 144
SpPex13
  SPOT peptide array binding signal intensity: 123
SpRvs167
  SPOT peptide array binding signal intensity: 1670
SpSla1-D1-D2
  SPOT peptide array binding signal intensity: 393
SpSla1-D3
  SPOT peptide array binding signal intensity: 23
